According to PubChem BioAssay (NCATS):
Several values for one entry are separate records, joined by “and”; a condition that tells them apart may be missing. Equal entries are not always repeated. Records with an inconclusive call do not appear. Activity calls are given as the source filed them. Unless noted, calls come from the whole dose curve; as a rule, active = well fitted inhibition curve with a large enough effect; inconclusive = small, poorly fitted or top-dose-only effect; inactive = flat fitted curve, though single readings scatter.

Legend:
[1] = qHTS drug screen for cell cycle checkpoint inhibitors in PARPi-resistant BRCA-mutant ovarian cancer cell lines. (AID 1963452; calls by dose curve); conditions: PEO1/OlaR viability, CellTiter-Glo luminescence, 96 h; for Z-AUC: stronger effect = lower value
Summary of the method: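 PEO1, PEO4 and PEO1/OlaR ovarian cancer cells, 600 per well, exposed 96 h at 37C to a dilution series. Viability read by CellTiter-Glo luminescence, normalized to DMSO and empty wells; activity summarized as Z-AUC.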

[2] = qHTS profiling for inhibitors of Plasmodium falciparum proliferation (AID 504749); note: nearly all actives have a fitted effect of over 60% in size;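 for activity, negative = inhibition: 0% = DMSO vehicle and full inhibition = artemisinin control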; conditions: P. falciparum in erythrocytes, SYBR Green DNA, 72 h
Summary of the method: (§1)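 P. falciparum-infected erythrocytes (0.3% parasitemia, 2.5% hematocrit) incubated with compound 72 h at 37 C, 5% CO2. Parasite DNA detected by SYBR Green after lysis, overnight at room temperature; normalised to 0.29 uM artemisinin and DMSO.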

3D7 = assay: as above; conditions: P. falciparum in erythrocytes, SYBR Green DNA, 72 h; series mostly up to 28.7 µM
Summary of the method: as §1

7G8 = assay: as above; conditions: P. falciparum in erythrocytes, SYBR Green DNA, 72 h; series mostly up to 28.7 µM
Summary of the method: as §1

AA1029 = assay: as above; conditions: P. falciparum in erythrocytes, SYBR Green DNA, 72 h; series mostly up to 28.7 µM
Summary of the method: as §1

[3] = measured here: PEO1 parental Z-AUC
[4] = at 28.7 µM (top of the series), parasite line A
[5] = at 28.7 µM (top of the series), parasite line B
Potency is the fitted concentration of half-maximal effect.

| SMILES | Z-AUC [1] | Z-AUC [1, 3] | Z-AUC ([1]; measured here: PEO4 Z-AUC) | activity, negative = inhibition [2, 4] | activity, negative = inhibition [2, 5] | Potency (3D7) | Potency (7G8) | Potency (AA1029) | Potency ([2]; parasite line B) | Potency [1] | activity, negative = inhibition ([2]; at 12.8 µM (top of the series), parasite line A) | activity, negative = inhibition ([2]; at 12.8 µM (top of the series), parasite line B) |
| --- | --- | --- | --- | --- | --- | --- | --- | --- | --- | --- | --- | --- |
| CC(C)NCC(O)c1ccc(NS(C)(=O)=O)cc1 (stereo not drawn) | -0.911 (inactive) | 1.13 | 0.42 | -2.6% (inactive) and 1.55% (inactive) | 9.61% (inactive) and 12.6% (inactive) | inactive | inactive | inactive | – | – | – | – |
| CC(C)Cn1cnc2c(N)nc3ccccc3c21 | -0.974 (inactive) | -0.536 | -1.36 | – | -10.9% (inactive) | inactive | – | inactive | – | – | – | – |
| C1CCC(C(CC2CCCCN2)C2CCCCC2)CC1 (stereo not drawn) | -0.764 (inactive) | -0.095 | -0.0366 | – | – | 7.94 µM (active) | 1.26 µM (active) | 11.2 µM (active) | 8.91 µM (active) | – | – | – |
| COc1ccc(C(=O)CC(=O)c2ccc(C(C)(C)C)cc2)cc1 | 1.49 (inactive) | 0.772 | 1.06 | 0.965% (inactive) | – | inactive | – | inactive | – | – | – | – |
| O=P(O)(O)C(O)(Cc1cccnc1)P(=O)(O)O | 0.331 (inactive) | 0.503 | 0.956 | 11.1% (inactive) | 6.62% (inactive) | inactive | inactive | inactive | – | – | – | – |
| CC[C@H](C)C(=O)O[C@H]1C[C@@H](C)C=C2C=C[C@H](C)[C@H](CC[C@@H]3C[C@@H](O)CC(=O)O3)[C@H]21 | 1 (inactive) | 1.47 | 1.3 | -2.1% (inactive) | -31.4% (inactive) | inactive | inactive | inactive | – | – | – | – |
| CCCCCCNC(=O)n1cc(F)c(=O)[nH]c1=O | 1.08 (inactive) | 0.601 | 0.733 | – | – | 4.47 µM (active) | 5.01 µM (active) | – | – | – | – | – |
| CCc1c2c(nc3ccc(OC(=O)N4CCC(N5CCCCC5)CC4)cc13)-c1cc3c(c(=O)n1C2)COC(=O)[C@]3(O)CC | – | -2.61 | -1.83 | -1.15% (inactive) | – | inactive | – | inactive | – | 0.0309 µM (active) | – | – |
| COC(=O)Nc1nc2ccc(C(=O)c3ccccc3)cc2[nH]1 | – | -1.51 | -1.61 | – | – | inactive | inactive | inactive | – | 0.436 µM (active) | 5.97% (inactive) | 9.61% (inactive) |
| CCOC(=O)[C@H](CCc1ccccc1)N[C@H]1CS[C@H](c2cccs2)CN(CC(=O)O)C1=O | -0.655 (inactive) | -0.787 | -0.726 | -33.7% (inactive) | – | inactive | – | inactive | – | – | – | – |
| Nc1nc(N)c2nc(CNc3ccc(C(=O)NC(CCC(=O)O)C(=O)O)cc3)cnc2n1 (stereo not drawn) | 0.0258 (inactive) | 0.192 | 1.1 | 3.54% (inactive) | -5.01% (inactive) | inactive | inactive | inactive | – | – | – | – |
| COc1ccc(-c2ccc3cc(C(=O)O)ccc3c2)cc1C12CC3CC(CC(C3)C1)C2 | 0.117 (inactive) | -0.0792 | -0.489 | 6.34% (inactive) | 6.13% (inactive) | inactive | – | inactive | – | – | – | – |
